Here are results for five compounds from PubChem BioAssay (EPA / NIEHS).

“And” between values parts separate entries of the source, which are not always exact repeats. Equal values may be shown once. Inconclusive results are not listed. The source made the active and inactive calls. How the source made its calls, unless noted: active means hit-call score of the fitted dose curve at least 0.9, where 1 is the maximum; inactive means score below 0.9.

Experiment [1] is described as follows: ATG_NFI_CIS: Attagene CIS-FACTORIAL HepG2 Assay for human Nuclear Factor I (NFI) (AID 2282989). The settings on record: HepG2 cis-regulatory reporter, NFI response element transcription; actives raise or lower the signal. Put shortly:
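Read-out: reporter mRNA via RT-PCR plus capillary electrophoresis with fluorescence detection. Transiently transfected HepG2 (endogenous TF activity on cis promoters), 24 h compound exposure; gain or loss of signal fitted against DMSO.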

Experiment [2] concerns the target Myc proto-oncogene protein (Homo sapiens) (UniProt P01106). The experiment is described as follows: ATG_Myc_CIS: Attagene CIS-FACTORIAL HepG2 Assay for human Myelocytomatosis (Myc) Proto-Oncogene Transcription Factor (AID 2282990). The settings on record: HepG2, Attagene cis-reporter transcription factor activity; actives raise or lower the signal. The method in brief:
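Transiently transfected HepG2 cells bearing cis-promoter reporter units for endogenous transcription factors; 24 h exposure. Reporter mRNA measured by RT-PCR, 6-FAM primer extension, HpaI cut and capillary electrophoresis; bidirectional fit relative to DMSO.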

Experiment [3] is described as follows: ATG_NF_kB_CIS: Attagene CIS-FACTORIAL HepG2 Assay for human Nuclear Factor Kappa B (NF-kB) (AID 2282991). The settings on record: HepG2 Attagene cis-factorial NF-kB reporter mRNA; actives raise or lower the signal. Put shortly: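 Read-out: reporter transcript levels quantified by RT-PCR plus capillary electrophoresis of 6-FAM-labelled, HpaI-cut fragments. Transfected HepG2 cells, 24 h compound exposure, endogenous NF-kB-driven cis element; gain or loss scored versus DMSO.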

Experiment [4] can be described thus: ATG_NRF2_ARE_CIS: Attagene CIS-FACTORIAL HepG2 Assay for human Nuclear Factor Erythroid 2 Related Factor 2 (NFR2) response to Antioxidant Response Elements (ARE) (AID 2282992).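 On AC50: reporter mRNA level measured by RT-PCR and capillary electrophoresis fluorescence.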 As to conditions: HepG2 Attagene ARE/NRF2 reporter, transcription factor activity; actives raise or lower the signal. Put shortly:
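Endogenous transcription factor activity in human liver HepG2 cells is tracked via a cis-element-driven reporter within a multiplexed set. mRNA induction is read by RT-PCR and capillary electrophoresis after 24 h, with DMSO as baseline.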

The nature of experiment [5]: ATG_Oct_MLP_CIS: Attagene CIS-FACTORIAL HepG2 Assay for human Octamer-Binding Transcription Factor (Oct) (AID 2282993). As to conditions: HepG2 Attagene cis-factorial Oct reporter, mRNA; actives raise or lower the signal. Put shortly:
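Read-out: reporter mRNA via RT-PCR plus capillary electrophoresis of 6-FAM-labelled fragments. Transiently transfected HepG2, 24 h exposure, endogenous TF activity on cis elements. Gain or loss of signal fitted relative to DMSO.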

Experiment [6] addresses Cellular tumor antigen p53 (Homo sapiens) (UniProt P04637). The experiment in a line: ATG_p53_CIS: Attagene CIS-FACTORIAL HepG2 Assay for human p53 Transcription Factor (AID 2282994). The settings on record: HepG2 p53 cis-element reporter, Attagene mRNA; actives raise or lower the signal. The method in brief:
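Steps: transfect HepG2 with multiplexed cis reporter constructs; dose chemicals 24 h; extract RNA, reverse-transcribe, PCR-amplify reporter sequences; FAM-label, HpaI-digest, resolve fragments by CE. Activity fitted both directions relative to DMSO.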

Experiment [7] in a line: BSK_3C_uPAR: BioMAP Diversity Plus: 3C Assay for Urokinase-type plasminogen activator receptor (uPAR) Biomarker Activity (AID 2282998). As to conditions: BioMAP 3C HUVEC, uPAR biomarker ELISA; actives raise or lower the signal. The method in brief:
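HUVEC primary cells; 24 h post-dose; uPAR by ELISA; gain or loss of signal fitted bidirectionally vs DMSO baseline.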

Experiment [8] in a line: BSK_3C_VCAM1: BioMAP Diversity Plus: 3C Assay for Vascular cell adhesion molecule 1 (VCAM1) Biomarker Activity (AID 2282999). The settings on record: BioMAP 3C HUVEC, VCAM1 ELISA, cytokine-stimulated; actives raise or lower the signal. The method in brief: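 HUVEC primary cells, 24 h compound exposure; VCAM-1 by ELISA; gain/loss of signal fitted bidirectionally vs DMSO baseline.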
For orientation: An ELISA detects its analyte on a solid surface through an enzyme-linked reagent.

Experiment [9] can be described thus: BSK_4H_Eotaxin3: BioMAP Diversity Plus: 4H Assay for Eotaxin 3 Biomarker Activity (AID 2283000).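 On outcome: CCL26 protein level quantified by ELISA in parallel with SRB cytotoxicity check.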 The settings on record: primary human endothelial cells (HUVEC); actives raise or lower the signal. Put shortly: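 Endothelial primary cells (human umbilical vein) exposed to compound for 24 h. ELISA detection of Eotaxin-3.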
Read-out in experiment [10]: Intercellular Adhesion Molecule 1 (ICAM1), ICAM1 (gene 3383)
The experiment is described as follows: BSK_3C_ICAM1: BioMAP Diversity Plus: 3C Assay for Intercellular Adhesion Molecule 1 (ICAM1) Biomarker Activity (AID 2283003). The settings on record: primary human endothelial cells (HUVEC); actives raise or lower the signal. The method in brief:
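ELISA readout of ICAM1 in human umbilical vein endothelial cells in the 3C system, taken 24 h post-dose. Gain or loss of signal versus DMSO was fitted in both directions, with SRB total-protein staining run in parallel.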

The nature of experiment [11]: BSK_3C_Proliferation: Cell Proliferation Assessment in the BioMAP Diversity Plus: 3C Assay (AID 2283006).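 On AC50: potency may reflect either rise or fall in cell number versus DMSO.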 As to conditions: primary human endothelial cells (HUVEC). The method in brief:
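Proliferation as total protein: sulforhodamine B (0.1%) stain of TCA-fixed subconfluent human umbilical vein endothelial cells, absorbance 560 nm, 48 h after dosing. Activity fitted in both directions against DMSO baseline.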

In experiment [12] the target is Peroxisome proliferator-activated receptor gamma (Homo sapiens) (UniProt P37231). The experiment is described as follows: ATG_PPARg_TRANS: Attagene TRANS-FACTORIAL HepG2 Assay for human Peroxisome Proliferator-activated Receptor-gamma (PPARg) (AID 2283007; active means hit-call score of the fitted dose curve at least 0.9, where 1 is the maximum). The method in brief: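 Read-out: reporter mRNA induction, detected by fluorescence after RT-PCR and capillary electrophoresis. Transiently transfected human HepG2 liver cells carrying a chimeric NR-Gal4 construct were dosed for 24 h; activity was fitted upward relative to DMSO.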

Experiment [13] deals with Nuclear receptor subfamily 1 group I member 2 (Homo sapiens) (UniProt O75469). The experiment in a line: ATG_PXR_TRANS: Attagene TRANS-FACTORIAL HepG2 Assay for human Pregnane X Receptor (PXR) (AID 2283008; active means hit-call score of the fitted dose curve at least 0.9, where 1 is the maximum). The method in brief: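 HepG2 transfected (FuGene 6) with GAL4-UAS reporter units + PXR-Gal4 chimera; dosed 24 h. Total RNA → oligo(dT) RT → PCR → 6-FAM primer extension → HpaI cut → CE. Gain-of-signal vs DMSO.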

The target in experiment [14] is human Peroxisome Proliferator-activated Receptor alpha (PPARa), PPARA (gene 5465) (UniProt Q07869). The experiment is described as follows: ATG_PPARa_TRANS: Attagene TRANS-FACTORIAL HepG2 Assay for human Peroxisome Proliferator-activated Receptor alpha (PPARa) (AID 2283001; active means hit-call score of the fitted dose curve at least 0.9, where 1 is the maximum). Put shortly:
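HepG2, transient MRTU transfection, 24 h treatment. RT-PCR → FAM labelling → capillary electrophoresis. Fit vs DMSO, positive direction.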

For experiment [15], the target named is human Retinoic Acid Receptor beta (RARb), RARB (gene 5915) (UniProt P10826). The experiment is described as follows: ATG_RARb_TRANS: Attagene TRANS-FACTORIAL HepG2 Assay for human Retinoic Acid Receptor beta (AID 2283004; active means hit-call score of the fitted dose curve at least 0.9, where 1 is the maximum). Put shortly:
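HepG2, transient MRTU transfection, NR–Gal4 chimera, 24 h treatment; RT-PCR plus CE fluorescence detection of reporter mRNA; gain of signal vs DMSO.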

For experiment [16], the target named is human Retinoic Acid Receptor gamma (RARg), RARG (gene 5916) (UniProt P13631). The experiment is described as follows: ATG_RARg_TRANS: Attagene TRANS-FACTORIAL HepG2 Assay for human Retinoic Acid Receptor gamma (RARg) (AID 2283009; active means hit-call score of the fitted dose curve at least 0.9, where 1 is the maximum). Put shortly: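 Transactivation of exogenous RARg-Gal4 fusion measured as reporter transcript induction after 24 h in transfected HepG2 cells. RNA reverse-transcribed, amplified, fluorescently labeled and resolved by capillary electrophoresis; increase relative to DMSO.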

Experiment [17] addresses human RAR-related Orphan Receptor beta (RORb), RORB (gene 6096) (UniProt Q92753). The experiment is described as follows: ATG_RORb_TRANS: Attagene TRANS-FACTORIAL HepG2 Assay for human RAR-related Orphan Receptor beta (RORb) (AID 2283010; active means hit-call score of the fitted dose curve at least 0.9, where 1 is the maximum). The method in brief:
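Read-out is reporter mRNA induction, quantified by RT-PCR with fluorescent capillary electrophoresis, 24 h post-dose in transiently transfected HepG2 expressing exogenous NR-Gal4 chimera. Activity fitted upward versus DMSO.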

The target of experiment [18] is human RAR-related Orphan Receptor gamma (RORg), RORC (gene 6097) (UniProt P51449). The experiment is described as follows: ATG_RORg_TRANS: Attagene TRANS-FACTORIAL HepG2 Assay for human RAR-related Orphan Receptor gamma (RORg) (AID 2283011; active means hit-call score of the fitted dose curve at least 0.9, where 1 is the maximum). Put shortly:
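Activity is scored as increase in GAL4-UAS reporter mRNA over DMSO, detected by fluorescent RT-PCR and capillary electrophoresis in HepG2 cells transiently expressing a RORg-Gal4 chimera, 24 h after dosing.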

Experiment [19] addresses human Peroxisome Proliferator-activated Receptor delta (PPARd), PPARD (gene 5467) (UniProt Q03181). The experiment is described as follows: ATG_PPARd_TRANS: Attagene TRANS-FACTORIAL HepG2 Assay for human Peroxisome Proliferator-activated Receptor delta (PPARd) (AID 2283002; active means hit-call score of the fitted dose curve at least 0.9, where 1 is the maximum). The method in brief: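 HepG2 cells transiently transfected with GAL4-UAS multiplexed reporter units driven by exogenous chimeric NR-GAL4 proteins; 24 h compound exposure. Reporter mRNA measured by RT-PCR, 6-FAM primer extension, HpaI digestion and capillary electrophoresis; gain of signal fitted relative to DMSO.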

Chain of Nuclear receptor subfamily 1 group I member 2 (Homo sapiens) (O75469 whole entry, looked up, the tested form may be a part): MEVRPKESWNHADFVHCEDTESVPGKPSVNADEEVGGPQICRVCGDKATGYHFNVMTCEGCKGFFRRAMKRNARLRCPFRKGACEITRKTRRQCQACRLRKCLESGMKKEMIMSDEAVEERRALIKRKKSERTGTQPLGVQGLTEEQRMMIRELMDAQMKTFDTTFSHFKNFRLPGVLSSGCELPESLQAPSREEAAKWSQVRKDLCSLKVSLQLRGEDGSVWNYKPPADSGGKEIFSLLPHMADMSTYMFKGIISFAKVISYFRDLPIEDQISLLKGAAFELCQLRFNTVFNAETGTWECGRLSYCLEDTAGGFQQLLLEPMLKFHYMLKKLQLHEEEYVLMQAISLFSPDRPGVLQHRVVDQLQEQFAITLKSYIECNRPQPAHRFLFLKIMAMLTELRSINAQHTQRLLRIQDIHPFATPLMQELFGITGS
Chain of human Peroxisome Proliferator-activated Receptor delta (PPARd), PPARD (gene 5467) (Q03181 whole entry, looked up, the tested form may be a part): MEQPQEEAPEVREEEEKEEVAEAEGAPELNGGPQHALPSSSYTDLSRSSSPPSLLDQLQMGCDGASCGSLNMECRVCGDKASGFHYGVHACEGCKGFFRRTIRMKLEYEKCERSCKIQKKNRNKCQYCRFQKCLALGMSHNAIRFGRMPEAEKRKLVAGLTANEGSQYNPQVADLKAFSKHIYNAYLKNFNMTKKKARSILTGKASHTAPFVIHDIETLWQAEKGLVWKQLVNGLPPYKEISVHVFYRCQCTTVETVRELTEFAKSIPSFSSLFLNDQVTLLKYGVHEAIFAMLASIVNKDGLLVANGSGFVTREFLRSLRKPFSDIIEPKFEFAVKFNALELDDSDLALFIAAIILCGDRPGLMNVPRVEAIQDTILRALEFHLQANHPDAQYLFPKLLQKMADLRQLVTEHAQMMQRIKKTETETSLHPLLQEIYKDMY
Chain of Myc proto-oncogene protein (Homo sapiens) (P01106 whole entry, looked up): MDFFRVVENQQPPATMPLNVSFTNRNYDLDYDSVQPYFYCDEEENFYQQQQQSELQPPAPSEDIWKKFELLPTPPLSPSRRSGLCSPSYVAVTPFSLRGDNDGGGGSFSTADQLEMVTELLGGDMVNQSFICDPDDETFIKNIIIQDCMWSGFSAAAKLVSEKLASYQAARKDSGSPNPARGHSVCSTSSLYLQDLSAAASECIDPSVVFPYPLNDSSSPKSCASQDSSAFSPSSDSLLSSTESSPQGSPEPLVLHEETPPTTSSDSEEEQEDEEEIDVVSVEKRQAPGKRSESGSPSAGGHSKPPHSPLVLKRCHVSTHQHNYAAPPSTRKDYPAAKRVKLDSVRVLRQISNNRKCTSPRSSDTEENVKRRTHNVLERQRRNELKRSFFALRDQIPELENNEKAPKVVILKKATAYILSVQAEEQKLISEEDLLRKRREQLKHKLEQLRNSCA
Chain of human RAR-related Orphan Receptor beta (RORb), RORB (gene 6096) (Q92753 whole entry, looked up, the tested form may be a part): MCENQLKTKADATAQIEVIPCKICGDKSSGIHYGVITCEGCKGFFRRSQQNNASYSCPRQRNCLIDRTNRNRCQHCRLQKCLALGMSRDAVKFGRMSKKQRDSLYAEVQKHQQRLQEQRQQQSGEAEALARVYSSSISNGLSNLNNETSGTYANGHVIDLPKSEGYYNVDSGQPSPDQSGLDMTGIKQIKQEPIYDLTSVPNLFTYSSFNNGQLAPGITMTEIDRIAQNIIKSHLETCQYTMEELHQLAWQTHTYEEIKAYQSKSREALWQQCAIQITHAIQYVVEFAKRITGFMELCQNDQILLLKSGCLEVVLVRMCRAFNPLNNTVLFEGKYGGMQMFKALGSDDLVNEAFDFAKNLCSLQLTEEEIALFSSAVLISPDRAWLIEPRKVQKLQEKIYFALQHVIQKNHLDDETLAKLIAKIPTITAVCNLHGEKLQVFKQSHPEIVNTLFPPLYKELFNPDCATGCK
Chain of Peroxisome proliferator-activated receptor gamma (Homo sapiens) (P37231 whole entry, looked up, the tested form may be a part): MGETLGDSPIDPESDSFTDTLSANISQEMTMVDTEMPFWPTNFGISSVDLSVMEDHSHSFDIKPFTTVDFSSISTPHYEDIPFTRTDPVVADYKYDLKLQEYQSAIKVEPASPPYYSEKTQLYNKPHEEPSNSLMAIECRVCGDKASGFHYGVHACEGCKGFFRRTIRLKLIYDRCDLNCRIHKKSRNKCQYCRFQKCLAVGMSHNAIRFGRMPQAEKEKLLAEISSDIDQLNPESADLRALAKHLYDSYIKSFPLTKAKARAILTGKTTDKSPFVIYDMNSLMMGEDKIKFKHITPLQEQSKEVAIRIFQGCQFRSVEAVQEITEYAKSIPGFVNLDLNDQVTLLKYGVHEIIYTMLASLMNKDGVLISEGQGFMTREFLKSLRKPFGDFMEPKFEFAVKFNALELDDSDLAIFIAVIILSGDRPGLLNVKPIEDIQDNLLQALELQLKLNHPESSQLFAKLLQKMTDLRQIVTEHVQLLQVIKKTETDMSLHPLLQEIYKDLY
Chain of Cellular tumor antigen p53 (Homo sapiens) (P04637 whole entry, looked up, the tested form may be a part): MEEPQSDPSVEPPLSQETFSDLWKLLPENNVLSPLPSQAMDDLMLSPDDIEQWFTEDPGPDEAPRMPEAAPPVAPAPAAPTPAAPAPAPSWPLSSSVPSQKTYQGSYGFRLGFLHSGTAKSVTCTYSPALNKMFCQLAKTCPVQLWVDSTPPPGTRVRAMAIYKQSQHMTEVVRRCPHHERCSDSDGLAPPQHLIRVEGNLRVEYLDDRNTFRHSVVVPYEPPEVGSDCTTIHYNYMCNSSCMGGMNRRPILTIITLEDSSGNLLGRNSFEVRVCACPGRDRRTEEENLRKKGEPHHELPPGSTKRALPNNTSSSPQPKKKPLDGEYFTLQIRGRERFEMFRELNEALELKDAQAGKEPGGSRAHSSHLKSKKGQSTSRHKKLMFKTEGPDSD
Chain of human Peroxisome Proliferator-activated Receptor alpha (PPARa), PPARA (gene 5465) (Q07869 whole entry, looked up): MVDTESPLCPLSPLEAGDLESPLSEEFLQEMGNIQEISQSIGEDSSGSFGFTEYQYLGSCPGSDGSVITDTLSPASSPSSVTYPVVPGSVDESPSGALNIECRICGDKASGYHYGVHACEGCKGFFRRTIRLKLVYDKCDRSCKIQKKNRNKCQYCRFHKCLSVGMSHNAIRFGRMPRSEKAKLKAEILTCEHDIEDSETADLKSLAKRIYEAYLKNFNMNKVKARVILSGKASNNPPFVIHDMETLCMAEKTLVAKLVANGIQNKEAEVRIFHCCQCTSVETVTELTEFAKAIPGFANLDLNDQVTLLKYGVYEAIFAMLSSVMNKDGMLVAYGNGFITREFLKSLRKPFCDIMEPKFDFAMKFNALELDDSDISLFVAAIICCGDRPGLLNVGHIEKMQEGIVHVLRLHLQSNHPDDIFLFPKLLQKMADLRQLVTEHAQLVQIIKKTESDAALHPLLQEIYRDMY
Chain of human RAR-related Orphan Receptor gamma (RORg), RORC (gene 6097) (P51449 whole entry, looked up, the tested form may be a part): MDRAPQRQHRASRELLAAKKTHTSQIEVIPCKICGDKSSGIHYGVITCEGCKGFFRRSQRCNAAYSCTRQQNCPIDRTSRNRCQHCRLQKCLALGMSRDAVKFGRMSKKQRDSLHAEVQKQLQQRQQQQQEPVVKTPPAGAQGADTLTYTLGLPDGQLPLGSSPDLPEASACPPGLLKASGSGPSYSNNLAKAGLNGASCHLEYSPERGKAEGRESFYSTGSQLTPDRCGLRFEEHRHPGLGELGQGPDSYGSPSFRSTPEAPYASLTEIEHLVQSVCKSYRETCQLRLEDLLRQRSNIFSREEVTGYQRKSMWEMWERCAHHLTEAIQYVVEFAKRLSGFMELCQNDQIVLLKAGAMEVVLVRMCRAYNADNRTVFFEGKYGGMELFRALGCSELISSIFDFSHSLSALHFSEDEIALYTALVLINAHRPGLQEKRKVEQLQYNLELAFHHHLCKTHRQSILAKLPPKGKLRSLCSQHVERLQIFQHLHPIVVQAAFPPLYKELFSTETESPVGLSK
Chain of human Retinoic Acid Receptor gamma (RARg), RARG (gene 5916) (P13631 whole entry, looked up, the tested form may be a part): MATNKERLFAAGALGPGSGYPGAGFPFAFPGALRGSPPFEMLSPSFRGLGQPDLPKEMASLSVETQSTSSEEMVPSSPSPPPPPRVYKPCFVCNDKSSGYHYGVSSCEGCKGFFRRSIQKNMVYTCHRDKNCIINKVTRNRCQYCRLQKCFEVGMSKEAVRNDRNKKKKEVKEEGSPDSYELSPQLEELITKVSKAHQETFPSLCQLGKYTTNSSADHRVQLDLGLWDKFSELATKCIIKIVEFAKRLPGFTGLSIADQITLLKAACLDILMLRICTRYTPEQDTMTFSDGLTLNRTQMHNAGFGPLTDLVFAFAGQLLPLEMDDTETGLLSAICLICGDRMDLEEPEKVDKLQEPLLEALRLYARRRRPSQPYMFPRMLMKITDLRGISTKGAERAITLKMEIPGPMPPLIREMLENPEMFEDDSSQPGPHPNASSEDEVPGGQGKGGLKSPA
Chain of human Retinoic Acid Receptor beta (RARb), RARB (gene 5915) (P10826 whole entry, looked up, the tested form may be a part): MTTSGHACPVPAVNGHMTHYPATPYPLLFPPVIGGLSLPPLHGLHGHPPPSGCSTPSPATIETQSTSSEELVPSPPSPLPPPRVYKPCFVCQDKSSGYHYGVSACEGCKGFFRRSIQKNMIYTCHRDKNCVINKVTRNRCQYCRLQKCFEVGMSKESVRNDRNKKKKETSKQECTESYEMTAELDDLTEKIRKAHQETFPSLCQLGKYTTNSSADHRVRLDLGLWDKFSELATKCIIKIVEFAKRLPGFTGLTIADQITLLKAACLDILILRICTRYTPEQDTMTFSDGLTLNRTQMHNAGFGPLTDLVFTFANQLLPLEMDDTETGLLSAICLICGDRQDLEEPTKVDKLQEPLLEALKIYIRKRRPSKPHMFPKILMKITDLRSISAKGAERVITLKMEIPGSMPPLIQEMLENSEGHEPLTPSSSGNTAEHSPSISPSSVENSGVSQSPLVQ

A word on the AC50: it is the concentration at which the activity in the assay is half-maximal. As to `CCOC(=O)c1ccccc1C(=C1C=C(Br)C(=O)C(Br)=C1)c1cc(Br)c(O)c(Br)c1`, the AC50 in experiment [1] was 22.4 µM (active); in experiment [3], 43 µM (active); in experiment [5], 53.1 µM (active); in [6], 48.3 µM (active); in experiment [7], 20 µM (active) and 17.9 µM (active); in [8], 22.9 µM (active) and 21.4 µM (active). Moreover, the AC50 in [9] is 22.7 µM (active) and 23 µM (active); in [10], 21.1 µM (active) and 21.2 µM (active); in experiment [11], 20.1 µM (active) and 19.1 µM (active); in experiment [12] it was 3.1 µM (active). In addition, the compound was called inactive in [2], in experiment [4] and in experiment [13].

Consider `CC(=O)Oc1ccc(C)cc1`, for which the call in experiment [1], in experiment [2], in [3], in experiment [5], in [6] and in experiment [14] was inactive. Also, the outcome in experiment [15], in experiment [12], in [16], in experiment [17] and in experiment [18] was inactive. Also, the AC50 in experiment [4] is 19.6 µM (active).

`C[C@]12C=CC(=O)C=C1CC[C@@H]1[C@@H]2[C@@H](O)C[C@@]2(C)[C@H]1CC[C@]2(O)C(=O)CO`: the outcome in experiment [1], in experiment [2], in experiment [3], in [4], in experiment [5] and in experiment [6] was inactive. Further, the call in experiment [14], in experiment [19], in [17] and in [18] was inactive. Moreover, the AC50 in experiment [13] is 25.9 µM (active).

As for `CCc1c(C(=O)O)c(=O)cnn1-c1ccc(Cl)cc1`, the result in experiment [1], in experiment [2], in experiment [3], in experiment [4], in experiment [5] and in [6] was inactive. Besides, the compound was called inactive in [14], in experiment [19], in experiment [12] and in [13].

With `CCO[Si](C)(OCC)OCC`, the compound was called inactive in experiment [1], in experiment [2], in [3], in experiment [4], in [5] and in experiment [6]. Further, the outcome in experiment [7], in experiment [8], in experiment [9], in experiment [19], in [10] and in [11] was inactive. Also, the result in experiment [13] and in [17] was inactive.
